Results as given in PubChem BioAssay AID1159580 (chemical genetic matrix, 2015).
Among all 5,500 compounds or so, about 2,000 (36%) were called active. Not shown: some 18% with an inconclusive outcome. Rule as the data show it: active = normalized growth mostly below about 0.91 (no sharp cut-off); inconclusive = no clear call, values can overlap the other calls; inactive = mostly above about 0.92. The list shows a part of the results.

Test: chemical genetic growth profiling, strain panel (AID 1159580);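 also: tested at 20 µM; growth read once vehicle control cultures reached saturation at 30 °C; 1 = growth at the plate median or of vehicle wells; lower values mean less growth of the strain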
Conditions: growth OD

Measured: normalized growth

Cc1cc(O)c(C)c(O)c1C(=O)O
inactive: S. cerevisiae deletion strains, locus YJR066W, strain TOR1, stronger effect = lower value 0.948 | S. cerevisiae deletion strains, locus YKL009W, strain mrt4, stronger effect = lower value 1.01 | S. cerevisiae deletion strains, locus YKL068W, stronger effect = lower value 0.982 | S. cerevisiae deletion strains, locus YKL085W, strain MDH1 (second series), stronger effect = lower value 0.997 | S. cerevisiae deletion strains, locus YKL085W, strain MDH1, stronger effect = lower value 0.997 | S. cerevisiae deletion strains, locus YKL160W, strain elf1, stronger effect = lower value 1.02 | S. cerevisiae deletion strains, locus YKR001C, strain vps1, stronger effect = lower value 0.971 | S. cerevisiae deletion strains, locus YKR026C, strain gcn3, stronger effect = lower value 0.983 | S. cerevisiae deletion strains, locus YKR091W, strain srl3, stronger effect = lower value 0.99 | S. cerevisiae deletion strains, locus YLL001W, strain dnm1, stronger effect = lower value 1.01 | S. cerevisiae deletion strains, locus YLL026W, stronger effect = lower value 1 | S. cerevisiae deletion strains, locus YLL041C, strain sdh2, stronger effect = lower value 0.999 | S. cerevisiae deletion strains, locus YLR027C, strain aat2, stronger effect = lower value 0.983 | S. cerevisiae deletion strains, locus YLR039C, strain RIC1, stronger effect = lower value 0.982 | S. cerevisiae deletion strains, locus YLR058C, strain SHM2, stronger effect = lower value 1.01 | S. cerevisiae deletion strains, locus YLR102C, strain apc9, stronger effect = lower value 0.987 | S. cerevisiae deletion strains, locus YLR113W, strain HOG1, stronger effect = lower value 0.99 | S. cerevisiae deletion strains, locus YLR221C, strain rsa3, stronger effect = lower value 0.991 | S. cerevisiae deletion strains, locus YLR258W, strain gsy2, stronger effect = lower value 0.994 | S. cerevisiae deletion strains, locus YLR262C, strain YPT6 (second series), stronger effect = lower value 0.944 | S. cerevisiae deletion strains, locus YLR262C, strain YPT6, stronger effect = lower value 0.972 | S. cerevisiae deletion strains, locus YLR268W, strain sec22, stronger effect = lower value 1.01 | S. cerevisiae deletion strains, locus YLR320W, strain mms22, stronger effect = lower value 0.983 | S. cerevisiae deletion strains, locus YLR342W, strain FKS1 (second series), stronger effect = lower value 0.972 | S. cerevisiae deletion strains, locus YLR342W, strain FKS1, stronger effect = lower value 0.977 | S. cerevisiae deletion strains, locus YLR357W, strain rsc2, stronger effect = lower value 0.956 | S. cerevisiae deletion strains, locus YLR370C, strain arc18, stronger effect = lower value 0.988 | S. cerevisiae deletion strains, locus YLR371W, strain rom2, stronger effect = lower value 1 | S. cerevisiae deletion strains, locus YLR384C, strain iki3, stronger effect = lower value 0.998 | S. cerevisiae deletion strains, locus YLR418C, strain cdc73, stronger effect = lower value 0.943 | S. cerevisiae deletion strains, locus YML016C, strain PPZ1, stronger effect = lower value 0.924 | S. cerevisiae deletion strains, locus YML032C, strain rad52, stronger effect = lower value 1.03 | S. cerevisiae deletion strains, locus YML120C, strain ndi1, stronger effect = lower value 0.975 | S. cerevisiae deletion strains, locus YML124C, strain tub3, stronger effect = lower value 0.989 | S. cerevisiae deletion strains, locus YMR058W, strain fet3, stronger effect = lower value 0.974 | S. cerevisiae deletion strains, locus YMR078C, strain ctf18, stronger effect = lower value 0.984 | S. cerevisiae deletion strains, locus YMR125W, strain sto1, stronger effect = lower value 0.982 | S. cerevisiae deletion strains, locus YMR129W, stronger effect = lower value 0.996 | S. cerevisiae deletion strains, locus YMR205C, strain PFK2, stronger effect = lower value 0.977 | S. cerevisiae deletion strains, locus YMR223W, strain ubp8, stronger effect = lower value 0.988 | S. cerevisiae deletion strains, locus YMR231W, strain pep5, stronger effect = lower value 0.985 | S. cerevisiae deletion strains, locus YMR263W, strain SAP30, stronger effect = lower value 1.02 | S. cerevisiae deletion strains, locus YMR307W, strain GAS1, stronger effect = lower value 1.01 | S. cerevisiae deletion strains, locus YNL067W, strain RPL9B, stronger effect = lower value 0.979 | S. cerevisiae deletion strains, locus YNL071W, strain lat1, stronger effect = lower value 0.994 | S. cerevisiae deletion strains, locus YNL153C, strain GIM3, stronger effect = lower value 0.988 | S. cerevisiae deletion strains, locus YNL183C, strain NPR1, stronger effect = lower value 0.972 | S. cerevisiae deletion strains, locus YNL209W, strain ssb2, stronger effect = lower value 0.986 | S. cerevisiae deletion strains, locus YNL233W, strain BNI4, stronger effect = lower value 0.998 | S. cerevisiae deletion strains, locus YNL248C, strain rpa49, stronger effect = lower value 0.996 | S. cerevisiae deletion strains, locus YNL250W, strain rad50, stronger effect = lower value 0.946 | S. cerevisiae deletion strains, locus YNL271C, strain bni1, stronger effect = lower value 0.969 | S. cerevisiae deletion strains, locus YNL298W, strain CLA4, stronger effect = lower value 0.98 | S. cerevisiae deletion strains, locus YNL307C, strain MCK1, stronger effect = lower value 0.98 | S. cerevisiae deletion strains, locus YNL322C, strain KRE1 (second series), stronger effect = lower value 0.965 | S. cerevisiae deletion strains, locus YNL322C, strain KRE1, stronger effect = lower value 1 | S. cerevisiae deletion strains, locus YNR049C, strain mso1, stronger effect = lower value 0.983 | S. cerevisiae deletion strains, locus YNR052C, strain pop2, stronger effect = lower value 0.966 | S. cerevisiae deletion strains, locus YOL012C, strain htz1 0.903 | S. cerevisiae deletion strains, locus YOL147C, strain pex11, stronger effect = lower value 1.01 | S. cerevisiae deletion strains, locus YOR001W, strain rrp6, stronger effect = lower value 1 | S. cerevisiae deletion strains, locus YOR061W, strain CKA2, stronger effect = lower value 1.01 | S. cerevisiae deletion strains, locus YOR069W, strain VPS5, stronger effect = lower value 0.99 | S. cerevisiae deletion strains, locus YOR070C, strain gyp1, stronger effect = lower value 0.989 | S. cerevisiae deletion strains, locus YOR080W, strain dia2, stronger effect = lower value 0.974 | S. cerevisiae deletion strains, locus YOR083W, strain WHI5, stronger effect = lower value 1.03 | S. cerevisiae deletion strains, locus YOR106W, strain vam3, stronger effect = lower value 0.972 | S. cerevisiae deletion strains, locus YOR136W, strain idh2, stronger effect = lower value 0.986 | S. cerevisiae deletion strains, locus YOR144C, strain elg1, stronger effect = lower value 0.986 | S. cerevisiae deletion strains, locus YOR184W, strain ser1, stronger effect = lower value 1.05 | S. cerevisiae deletion strains, locus YOR231W, strain MKK1, stronger effect = lower value 1.03 | S. cerevisiae deletion strains, locus YOR265W, strain rbl2, stronger effect = lower value 1 | S. cerevisiae deletion strains, locus YOR270C, strain vph1, stronger effect = lower value 0.802 | S. cerevisiae deletion strains, locus YOR290C, strain snf2, stronger effect = lower value 0.956 | S. cerevisiae deletion strains, locus YOR316C, strain cot1, stronger effect = lower value 0.977 | S. cerevisiae deletion strains, locus YPL051W, strain arl3, stronger effect = lower value 1.02 | S. cerevisiae deletion strains, locus YPL055C, strain LGE1, stronger effect = lower value 1.01 | S. cerevisiae deletion strains, locus YPL078C, strain atp4, stronger effect = lower value 1 | S. cerevisiae deletion strains, locus YPL106C, strain sse1, stronger effect = lower value 0.926 | S. cerevisiae deletion strains, locus YPL240C, strain hsp82, stronger effect = lower value 1 | S. cerevisiae deletion strains, locus YPL256C, strain CLN2, stronger effect = lower value 1.03 | S. cerevisiae deletion strains, locus YPR119W, strain clb2, stronger effect = lower value 0.997 | S. cerevisiae deletion strains, locus YPR141C, strain kar3, stronger effect = lower value 0.973 | S. cerevisiae deletion strains, locus YPR163C, strain tif3, stronger effect = lower value 0.969 | S. cerevisiae deletion strains, locus YPR167C, strain met16, stronger effect = lower value 0.972 | S. cerevisiae deletion strains, strain wtn01, stronger effect = lower value 1.01 | S. cerevisiae strains, strain wild type, stronger effect = lower value 1
